Test results as given in PubChem BioAssay AID624110 (Broad Institute, 2012).
Active and inactive are the calls of the source.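 The calls were made as follows: active = signal falls with dose and the fitted half-maximal concentration is at most twice the highest valid tested dose; inconclusive = flat fit with a moderate signal drop, or unreliable fit; inactive = opposite effect, flat near zero, or potency past limit.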

Biological target: PglD acetyltransferase (Campylobacter jejuni) (UniProt O86157)
Sequence (O86157 1-203): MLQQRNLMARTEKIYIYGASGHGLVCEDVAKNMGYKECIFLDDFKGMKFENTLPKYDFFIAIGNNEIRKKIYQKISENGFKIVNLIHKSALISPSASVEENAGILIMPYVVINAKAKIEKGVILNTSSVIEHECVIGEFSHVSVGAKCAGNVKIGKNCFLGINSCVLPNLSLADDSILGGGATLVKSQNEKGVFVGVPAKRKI
Assay: PglD acetyltransferase inhibitors, dose response, biochemical, DTNB absorbance, Campylobacter jejuni, cherry-picked samples (AID 624110)
Settings: purified C. jejuni PglD, DTNB absorbance 412 nm; series mostly up to 19.5 µM

Question: Which outcome does the source give for `CCC(=O)Nc1ccc2c(c1)OC[C@@H](C)N(Cc1ccccn1)C[C@@H](C)[C@H](OC)CN(C)C2=O` here?
Answer: inactive

Question: How did the outcome turn out when `COCC#Cc1cnc2c(c1)C(=O)N([C@@H](C)CO)C[C@H](C)[C@@H](CN(C)C(=O)C1CCC1)O2` was run?
Answer: inactive

Question: For `CC=Cc1ccc2n(c1=O)C[C@@H]1[C@@H](CO)[C@H](C(=O)NCCOC)[C@H]2N1Cc1nccs1` (mixture of isomers), which outcome is on record?
Answer: inactive

Question: How did the outcome turn out when `CC(C)NC(=O)N(C)C[C@@H]1Oc2ccc(NC(=O)Cc3cn(C)c4ccccc34)cc2C(=O)N([C@H](C)CO)C[C@H]1C` was run?
Answer: inactive

Question: For `CC(=O)N[C@H]1CC[C@H](CC(=O)NCc2ccc(Cl)cc2)O[C@H]1CO`, which outcome is on record?
Answer: inactive

Question: How did the outcome turn out when `COc1ccc(C#Cc2cnc3c(c2)C(=O)N([C@@H](C)CO)C[C@H](C)[C@H](CN(C)CC2CCCC2)O3)cc1` was run?
Answer: inactive

Question: Which outcome does the source give for `CO[C@H]1CN(C)C(=O)c2cc(NC(C)=O)ccc2OC[C@@H](C)NC[C@@H]1C` here?
Answer: inactive

Question: How did the outcome turn out when `O=C(C[C@@H]1C[C@@H]2c3cc(NC(=O)NC4CCCCC4)ccc3O[C@@H]2[C@@H](CO)O1)NCc1cccnc1` was run?
Answer: inactive

Question: How did the outcome turn out when `O=C(C[C@@H]1CC[C@@H]2[C@H](COC[C@@H](O)CN2Cc2ccc(F)cc2)O1)N1CCc2ccccc2C1` was run?
Answer: inactive

Question: `CO[C@@H]1CN(C)C(=O)c2ccc(NS(C)(=O)=O)cc2OC[C@@H](C)N(C(=O)C2CCOCC2)C[C@H]1C` was tested. Which outcome did it give?
Answer: inactive

Question: For `C[C@@H]1CN([C@@H](C)CO)C(=O)c2cc(NC(=O)Nc3ccc(F)cc3)ccc2O[C@@H]1CN(C)CC1CCCCC1`, which outcome is on record?
Answer: inactive

Question: For `O=C(N[C@H]1C=C[C@@H](CC(=O)N2CCCCC2)O[C@H]1CO)c1ccc2c(c1)OCO2`, which outcome is on record?
Answer: inactive

Question: How did the outcome turn out when `Cc1noc(C)c1NC(=O)Nc1cccc2c1O[C@H](CN(C)C(=O)Nc1cccc3ccccc13)[C@@H](C)CN([C@H](C)CO)C2=O` was run?
Answer: inactive

Question: With `C/C=C/c1cnc2c(c1)C(=O)N([C@@H](C)CO)C[C@H](C)[C@@H](CN(C)C(=O)c1cccnc1)O2` as the compound, how does the outcome read?
Answer: inactive

Question: With `O=C(C[C@@H]1CC[C@H]2[C@@H](COC[C@H](O)CN2C(=O)Nc2cccc(F)c2)O1)NCc1ccccc1F` as the compound, how does the outcome read?
Answer: inactive

Question: For `C[C@H]1CN([C@@H](C)CO)C(=O)c2cccc(NC(=O)Nc3ccccc3)c2O[C@H]1CN(C)C`, which outcome is on record?
Answer: inactive
